Data: PubChem BioAssay (NCI)
The panel holds about 79,000 compounds, 15% with a hit somewhere; the sample as a whole holds those more often. A number with no mark means an inactive call. Active and inactive are the calls of the source. Rule as the data show it: active = growth inhibition above about 70%; inactive = the rest.

How the values were obtained:
[1] = NCI Yeast Anticancer Drug Screen. Data for the rad50 strain (AID 155);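 also: 0% = growth of vehicle-only cultures of the same strain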; settings: S. cerevisiae rad50 strain growth inhibition, active compounds read high
In short: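 Relative growth inhibition (compound vs vehicle) was measured in yeast with a defined repair-gene alteration.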

[2] = NCI Yeast Anticancer Drug Screen. Data for the mec2-1 strain (AID 157); settings: S. cerevisiae mec2-1 strain, active compounds read high
In short: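 Cells of the genetically defined mec2-1 yeast strain are incubated with test compound. Inhibition of growth is calculated against vehicle-treated controls.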

[3] = NCI Yeast Anticancer Drug Screen. Data for the sgs1 mgt1 strain (AID 161);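 also: 0% = growth of cultures given vehicle only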; settings: S. cerevisiae sgs1 mgt1 strain, active compounds read high
In short: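 Test agents were incubated with a DNA-repair-mutant yeast strain. Growth was then read and compared against vehicle-treated controls.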

[4] = NCI Yeast Anticancer Drug Screen. Data for the cln2 rad14 strain (AID 165);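 also: 0% = growth equal to vehicle treated cultures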; settings: S. cerevisiae cln2 rad14 strain, active compounds read high
In short: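 The screen exposed genetically defined yeast (cln2 rad14) to test compounds and scored growth inhibition relative to vehicle-treated controls.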

[5] = NCI Yeast Anticancer Drug Screen. Data for the bub3 strain (AID 167); settings: S. cerevisiae bub3 mutant strain, active compounds read high
In short: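 Screening used yeast with an engineered genetic alteration affecting cell cycle control. Compound-exposed cultures were compared with vehicle cultures, and reduced growth was taken as inhibition.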

[6] = NCI Yeast Anticancer Drug Screen. Data for the mlh1 rad18 strain (AID 175); settings: S. cerevisiae mlh1 rad18 strain growth inhibition, active compounds read high
In short: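 Compound-treated yeast growth, normalised to vehicle controls. Strain bears defined DNA repair mutations.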

[7] = at 5.0 µM (retest, dose inferred, filed as 0.5)
[8] = at 50.0 µM (retest, dose inferred, filed as 5.0)

Row | Compound | growth inhibition [1, 7] | growth inhibition [1, 8] | growth inhibition ([1]; at 50.0 µM) | growth inhibition [2, 7] | growth inhibition [2, 8] | growth inhibition ([2]; at 50.0 µM) | growth inhibition [3, 7] | growth inhibition [3, 8] | growth inhibition ([3]; at 50.0 µM) | growth inhibition [4, 7] | growth inhibition [4, 8] | growth inhibition ([4]; at 50.0 µM) | growth inhibition [5, 7] | growth inhibition [5, 8] | growth inhibition ([5]; at 50.0 µM) | growth inhibition [6, 7] | growth inhibition [6, 8] | growth inhibition ([6]; at 50.0 µM)
1 | C[N+](C)([O-])CCOc1cc2c(c3ccccc13)-c1ccccc1C2=O | 1% | 63% | 83.8% (active) | -1% | 7% | -4.3% | -4% | 19% | -8.2% | -5% | 5% | 13% | -5% | 4% | 0.15% | 1% | 13% | 16.9%
2 | Nc1nc(N)c2nc(CNc3ccc(C(=O)NC(CCC(=O)O)C(=O)O)cc3)cnc2n1 (configuration not stated) | -4% | 30% | 64.8% | -3% | 91% (active) | 97.8% (active) | -2% | -19% | 34.5% | 5% | -47% | -48.9% | 0% | -47% | 74.8% (active) | -1% | -19% | 83.5% (active)
3 | COC(OC)(c1ccccc1)C(I)I | 100% (active) | 100% (active) | 99% (active) | 100% (active) | 100% (active) | 99.4% (active) | 100% (active) | 100% (active) | 99.3% (active) | 100% (active) | 99% (active) | 99.5% (active) | 100% (active) | 100% (active) | 99.3% (active) | 100% (active) | 99% (active) | 99.5% (active)
4 | CCCCC(CC)(CCC)CCN (configuration not stated) | 1% | 93% (active) | 1.65% | 1% | 65% | 1.75% | 1% | 30% | 16.6% | 4% | 36% | 32% | -3% | 67% | -5.95% | -1% | 83% (active) | 31.4%
5 | CC(=O)Nc1ccc2c(c1)/C(=N/O)c1ccccc1-2 | -5% | 76% (active) | 67.2% | -11% | 90% (active) | 42% | -1% | 89% (active) | 74.9% (active) | -11% | 56% | 64.5% | -3% | 77% (active) | 72.4% (active) | 17% | 92% (active) | 77.3% (active)
6 | O=C(C(=O)c1ccncc1)c1ccccc1 | -148% | -127% | 7.6% | -52% | -55% | 23.1% | -58% | -63% | -5.6% | -59% | -59% | 34% | -64% | -83% | -12.2% | -117% | -114% | -14.6%
7 | COc1ccc(CN=C(N)N)c2ccccc12 | 5% | 7% | -29.9% | 2% | 5% | -24.4% | -6% | -1% | -15.7% | 31% | 31% | -3% | -22% | -23% | -32.5% | 13% | 10% | -5.45%
8 | CN(C)CC/C(=N\Nc1ccc(Cl)cc1)c1ccccc1 | 98% (active) | 99% (active) | 99.2% (active) | 100% (active) | 99% (active) | 98.8% (active) | 100% (active) | 99% (active) | 99% (active) | 96% (active) | 99% (active) | 95.9% (active) | 98% (active) | 99% (active) | 99.6% (active) | 99% (active) | 99% (active) | 98.7% (active)
9 | CNC(=O)OC(C)CN1c2ccccc2Sc2ccc(Cl)cc21 (configuration not stated) | 12% | 97% (active) | 89.1% (active) | -11% | 99% (active) | 84.5% (active) | 2% | 45% | 90.9% (active) | 19% | 98% (active) | 86.5% (active) | 26% | 98% (active) | 88.3% (active) | 19% | 98% (active) | 88.2% (active)
10 | O=C(CCN1CCCCC1)/C(=C\c1ccc(Cl)cc1)c1ccccc1 | 5% | 95% (active) | 99% (active) | 7% | 99% (active) | 99.4% (active) | 37% | 100% (active) | 99.3% (active) | 14% | 91% (active) | 99.1% (active) | 20% | 98% (active) | 99% (active) | 16% | 99% (active) | 99.2% (active)
11 | CCN(CC)CCOC(=O)C1C(c2ccccc2)C1(c1ccccc1)c1ccccc1 (configuration not stated) | 1% | 77% (active) | 73% (active) | 4% | 63% | 62.8% | 8% | 97% (active) | 88.7% (active) | 3% | 60% | 77.3% (active) | 8% | 85% (active) | 75.2% (active) | 5% | 96% (active) | 92.8% (active)
12 | Cc1ccc(-n2cc(-c3ccc(Cl)cc3)c3c(N)ncnc32)cc1 | 37% | 95% (active) | 97.1% (active) | 15% | 97% (active) | 94.8% (active) | 60% | 94% (active) | 98.3% (active) | -3% | 96% (active) | 88.3% (active) | 14% | 97% (active) | 92% (active) | 30% | 95% (active) | 96.8% (active)
13 | CC(=O)Oc1cc2c(cc1OC(C)=O)OCC(c1ccc(C)cc1)C2 (configuration not stated) | 8% | 65% | 53.1% | 8% | 49% | 57.9% | 4% | 61% | 32.1% | 2% | 72% (active) | 64% | 8% | 87% (active) | 73.7% (active) | 0% | 64% | 75.8% (active)
14 | CCOC(=O)/C=C(\C)OCC | -5% | 25% | 16.3% | -3% | 2% | 6.1% | -4% | 3% | 7.25% | -1% | 4% | 76% (active) | -5% | -4% | 38.9% | -5% | 7% | 10.4%
15 | CCOC(=O)c1c(I)[nH]c(I)c1C | -1% | 11% | 30.3% | 0% | 5% | 10.2% | -1% | 14% | 22.2% | -1% | 3% | 10.6% | 4% | 3% | 38.5% | 2% | 9% | 42.3%
16 | c1ccc2c(c1)[nH]c1cc3ccncc3cc12 | -45% | 90% (active) | 79.3% (active) | -30% | 29% | 46.9% | -24% | 52% | 45.6% | -13% | 42% | 34.7% | -49% | 51% | 34.5% | -75% | 56% | 61.7%
17 | CN(C)COC(=S)SCN(C)C | 98% (active) | 98% (active) | 51.4% | 96% (active) | 99% (active) | 54.1% | 99% (active) | 99% (active) | 60.2% | 93% (active) | 99% (active) | 52.9% | 96% (active) | 99% (active) | 98.3% (active) | 96% (active) | 99% (active) | 98.2% (active)
18 | CCC(=O)/C(=C\I)c1ccccc1 | 26% | 26% | 89.3% (active) | -6% | -6% | 92.2% (active) | 23% | 23% | 86.7% (active) | 8% | 8% | 89.9% (active) | 7% | 7% | 89.5% (active) | 21% | 21% | 85.5% (active)
19 | CCC[CH2][Sn]([CH2]CCC)([S]/C(C#N)=N/N=C/c1ccc(N(C)C)cc1)[S]/C(C#N)=N/N=C/c1ccc(N(C)C)cc1 | 57% | 98% (active) | 97% (active) | 66% | 98% (active) | 92.5% (active) | 52% | 98% (active) | 95.8% (active) | 40% | 94% (active) | 95% (active) | 64% | 99% (active) | 95.8% (active) | 72% (active) | 98% (active) | 95.9% (active)
